Reference: PubChem BioAssay
The source made the active and inactive calls.

Tests used:
Albumin (Bos taurus) = Albumin (Bos taurus) (UniProt P02769); assay: compounds binding labelled BSA control protein – biochemical, small-molecule microarray, Alexa647 label, 635/667 nm fluorescence, artefact control for SMM control protein annotation, profiling panel (AID 1118); settings: BSA-A647 binding, fluorescence 635 nm, higher = more signal;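 further: score merges 667 nm emission intensity and signal-to-noise per printed compound spot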
Albumin (Bos taurus), sequence (P02769 whole entry, looked up): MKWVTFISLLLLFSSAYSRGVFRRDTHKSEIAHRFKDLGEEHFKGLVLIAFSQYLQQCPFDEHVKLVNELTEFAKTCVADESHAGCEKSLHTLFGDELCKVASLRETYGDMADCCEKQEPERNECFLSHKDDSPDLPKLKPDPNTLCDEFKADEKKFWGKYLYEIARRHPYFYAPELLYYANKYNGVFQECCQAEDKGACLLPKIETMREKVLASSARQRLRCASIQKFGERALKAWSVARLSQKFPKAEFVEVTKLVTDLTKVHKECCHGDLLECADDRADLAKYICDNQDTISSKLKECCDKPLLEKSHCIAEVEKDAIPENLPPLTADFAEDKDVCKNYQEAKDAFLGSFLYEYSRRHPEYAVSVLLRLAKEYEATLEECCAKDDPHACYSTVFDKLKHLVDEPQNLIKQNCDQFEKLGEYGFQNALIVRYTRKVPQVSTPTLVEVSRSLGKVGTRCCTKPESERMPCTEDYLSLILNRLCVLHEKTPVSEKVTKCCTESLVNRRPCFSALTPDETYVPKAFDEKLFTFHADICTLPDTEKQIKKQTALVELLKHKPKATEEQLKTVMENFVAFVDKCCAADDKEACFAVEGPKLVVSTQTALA

[1] = probe aXIP binding to arrayed compounds – biochemical, NeuroSMM set, 635/667 nm fluorescence, primary screen (AID 1119); settings: small-molecule microarray, higher = more signal, called active from +8 up or from −8 down;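 further: probe is the protein aXip251-270 applied at 1 µg/mL to compound-printed slides; binding of probe to printed compounds measured as 667 nm fluorescence plus signal to noise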
[2] = probe aNOTCH3 binding on compound microarray – biochemical, small-molecule microarray, 635/667 nm fluorescence, primary screen (AID 1120); settings: higher = more signal;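 further: probe is a biotin-tagged antibody raised against NOTCH3 rather than NOTCH3 protein; score merges spot fluorescence near 667 nm with spot signal to noise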
[3] = probe aNOTCH2 binding on compound microarray – biochemical, small-molecule microarray, 635/667 nm fluorescence, primary screen (AID 1121); settings: higher = more signal;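 further: score merges feature fluorescence read at 667 nm with its signal to noise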
[4] = biological target: Carbonic anhydrase 2 (Homo sapiens) (UniProt P00918); assay: compounds binding carbonic anhydrase 2 – biochemical, small-molecule microarray, Alexa647-labelled CAII, profiling panel (AID 1122); settings: CAII-A647 binding fluorescence, higher = more signal
[5] = COS7 lysate on small-molecule microarray, probe aHis, 635 nm (AID 1123); settings: COS7 cell lysate, fluorescence, higher = more signal;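 further: z-score combines 667nm fluorescence intensity with signal-to-noise per printed compound spot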
[6] = probe aLAP1 signal on lysate-treated microarray – cell lysate, small-molecule microarray, COS7 lysate, primary screen (AID 1124); settings: probe aLAP1, fluorescence, higher = more signal;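 further: lysate comes from COS7 cells expressing LAP1 and is applied at 0.3 µg/mL; score merges spot fluorescence near 667 nm with signal-to-noise over triplicate slides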
Sam68 (KHDRBS1) = assay: compounds binding KHDRBS1 protein – biochemical, small-molecule microarray, 635 nm fluorescence, primary screen (AID 1125); settings: higher = more signal;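 further: score merges 667 nm channel intensity with signal to noise over triplicate slides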
[7] = system: Chordin-like protein 2 (CHRDL2); assay: compounds binding chordin-like 2 – biochemical, small-molecule microarray, 635 nm fluorescence, primary screen (AID 1126); settings: fluorescence 635 nm, higher = more signal;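 further: printed compound slides probed with Chrdl2 protein at 4 µg/mL for 1 h at 4 C; score merges 667 nm emission intensity with signal to noise over three replicate slides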
[8] = biological target: Concanavalin-A (Canavalia ensiformis) (UniProt P02866); assay: compounds binding concanavalin A lectin – biochemical, small-molecule microarray, Alexa647 label, 635 nm, artefact control for SMM control protein annotation, primary screen (AID 1127); settings: ConA-A647 binding fluorescence, higher = more signal;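 further: z combines 667 nm emission intensity with signal-to-noise across three replicate slides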
Concanavalin-A (Canavalia ensiformis), sequence (P02866 whole entry, looked up): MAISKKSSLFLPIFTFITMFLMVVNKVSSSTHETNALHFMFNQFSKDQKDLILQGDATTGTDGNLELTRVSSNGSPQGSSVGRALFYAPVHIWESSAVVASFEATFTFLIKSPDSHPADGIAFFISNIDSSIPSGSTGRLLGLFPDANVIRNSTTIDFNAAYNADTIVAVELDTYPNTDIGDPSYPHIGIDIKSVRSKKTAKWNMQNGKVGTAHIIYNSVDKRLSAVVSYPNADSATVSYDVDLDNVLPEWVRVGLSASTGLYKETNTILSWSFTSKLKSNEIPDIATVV

Row | SMILES | composite z-score (Albumin (Bos taurus)) | composite Z-score [1] | composite z-score [2] | composite z-score [3] | composite z-score [4] | composite z-score [5] | composite z-score [6] | composite z-score (Sam68 (KHDRBS1)) | composite z-score [7] | composite z-score [8]
1 | C=C(C(=O)CC[C@H](OC(=O)c1cccnc1)c1ccccc1OCCO)C(C)C | -0.609 | -0.507 (inactive) | 0.143 | -0.129 | 0.543 | 1.28 | 0.86 | 0.912 | 1.39 | 0.49
2 | C#C[C@H]1Oc2ccccc2S(=O)(=O)N2CCC[C@@H]12 | -1.3 | -0.0662 (inactive) | 0.0026 | -0.0548 | -0.156 | -0.117 | 0.0504 | -0.399 | 0.839 | -1.55
3 | C=CCNC(=O)[C@@H]1[C@H]2C(=O)O[C@H](c3ccccc3)[C@H](c3ccccc3)N2[C@H](c2ccccc2OCCO)[C@@]12C(=O)N(C(=O)OCCOC)c1ccc(C#CCC(C(=O)OC)C(=O)OC)cc12 | 0.718 | 1.26 (inactive) | 1.41 | 0.526 | 0.505 | 3.05 | 1.33 | 1.32 | 1.49 | 1.15
4 | C[n+]1ccc2ccc(O)cc2c1 | -0.567 | -0.269 (inactive) | -0.0044 | -0.102 | 0.596 | 0.403 | 0.854 | 0.14 | 1.27 | 0.369
5 | CC(C)[Si]1(C(C)C)O[C@@H](c2ccccc2)c2cc(-c3ccc(-c4ccc(Cl)c(Cl)c4)o3)nc(CCc3ccccc3)c21 | -1.24 | 0.0953 (inactive) | -0.226 | -0.148 | 0.287 | 0.143 | 0.312 | -0.141 | -1.59 | -1.04
6 | [N-]=[N+]=Nc1ccccc1[C@@H]1OC(c2ccc(OCCCO)cc2)=N[C@]1(CCS(=O)(=O)c1ccccc1)C(=O)N1CCCCC1 | 1.03 | -0.0281 (inactive) | 0.144 | 0.139 | 0.625 | 1.93 | 0.686 | 1.29 | -0.74 | 1.2
7 | CCOC(=O)N1C(c2ccc(OCCCO)cc2)=NC(C(=O)OC)N1C(=O)OCC (stereo not given) | 0.878 | -0.363 (inactive) | 0.183 | -0.0326 | 0.733 | 1.73 | 0.626 | 1.18 | -0.105 | 1.09
8 | C=C(COC)C(=O)CC[C@@H](OC(=O)c1ccccc1-c1ccccc1C(=O)O)c1ccc(CO)o1 | -0.651 | 0.082 (inactive) | -0.154 | -0.0817 | 0.309 | 1.77 | 0.447 | 0.504 | 1.24 | 0.865
9 | C=C(COC)/C(=C/C[C@H](OC(C)=O)c1ccccc1OCCO)c1cnc2ccccc2c1 | 0.185 | 0.115 (inactive) | -0.0044 | -0.14 | 0.648 | 0.649 | -0.186 | 1.06 | 1 | 0.49
10 | O=C1C2C=CC(C(O)c3ccc(Br)cc3)N(n3cnnc3)C2C(=O)N1Cc1ccccc1 (stereo not given) | 0.807 | -1.02 (inactive) | -0.0443 | -0.0004 | 0.259 | 1.57 | 0.448 | 1.29 | -0.064 | 1.07
11 | CC(C)(C)OC(=O)CC[C@]1(C(=O)NCC(O)CO)N=C(c2ccc(OCCCO)cc2)O[C@H]1c1ccccc1CN=[N+]=[N-] (stereo not given in full) | 0.906 | 1.27 (inactive) | 0.883 | 0.382 | 0.747 | 2.82 | 1.58 | 1.16 | 0.0916 | 1
12 | O=C1O[C@@H](c2ccccc2)[C@@H](c2ccccc2)N2[C@@H](c3ccc(O)cc3)[C@]3(C(=O)Nc4ccccc43)[C@@H](C(=O)N3CCCCCCC3)[C@H]12 | 0.875 | 5.98 (inactive) | 1.82 | 0.464 | 0.89 | 3.78 | 1.14 | 1.29 | 1.11 | 1.17
13 | CN1C(=O)C2C=CC(C(O)C(c3ccccc3)c3ccccc3)N(Nc3ccccc3)C2C1=O (stereo not given) | 0.959 | 0.462 (inactive) | 0.466 | 0.0018 | 0.453 | 2.72 | -0.167 | 1.31 | 0.106 | 1.16
14 | COC(=O)[C@@]1(Cc2ccc(OC)cc2)[C@H]2c3cc(C(=O)N4CCCC4)n(CCc4ccccn4)c3C[C@H]2CN1C(=O)c1ccccc1 | 0.348 | 0.868 (inactive) | 0.268 | 0.0746 | 0.862 | 3.52 | 0.425 | -0.724 | -0.236 | 0.949
15 | O=C(NCC(F)(F)F)[C@@H]1c2ccccc2C(=O)N(Cc2ccccc2)[C@H]1c1ccc(CO)cc1 | -1.27 | 0.111 (inactive) | -0.354 | -0.0586 | 0.723 | 1.08 | 0.345 | -0.141 | -1.57 | -0.331
16 | COCCCNC(=O)[C@]1(Cc2ccccc2N=[N+]=[N-])N=C(c2ccc(OCCCO)cc2)O[C@@H]1c1ccccc1CN=[N+]=[N-] | 0.522 | 0.0955 (inactive) | 0.523 | 0.202 | 0.398 | 2.51 | 0.561 | 1.12 | 0.228 | 1.13
17 | O=C1C2C=CC(C(O)C3CC=CCC3)N(n3cnnc3)C2C(=O)N1Cc1ccccc1 (stereo not given) | -0.952 | 0.241 (inactive) | -0.213 | -0.202 | 0.903 | 0.233 | 1.34 | 0.185 | -1.69 | -0.137

Row | SMILES | composite z-score (Albumin (Bos taurus)) | composite Z-score [1] | composite z-score [2] | composite z-score [3] | composite z-score [4] | composite z-score [5] | composite z-score [6] | composite z-score (Sam68 (KHDRBS1)) | composite z-score [7] | composite z-score [8]
18 | C=CCOC(=O)[C@@H]1[C@H]2C(=O)O[C@H](c3ccccc3)[C@H](c3ccccc3)N2[C@H](c2ccc(OCCOC(=O)[C@H]3C[C@H]4C(=O)N[C@@H](CC(C)C)C(=O)N4[C@H]3c3cccc(OCCO)c3)cc2)[C@@]12C(=O)Nc1ccc(I)cc12 | -0.413 | -0.367 (inactive) | 0.19 | -0.0424 | 0.35 | 1.48 | 0.334 | 1.29 | 1.04 | 1.14
19 | Oc1ccc2cc[n+](Cc3cccc(OC(F)(F)F)c3)cc2c1 | -0.192 | 0.587 (inactive) | -0.215 | -0.117 | 0.853 | 1.58 | 0.0966 | -0.28 | 0.959 | 0.373
20 | CCCC[C@@H]1C[C@H]1[C@@H](NC(=O)c1ccccc1)c1ccccc1 | 0.0945 | 0.103 (inactive) | 0.667 | 0.253 | -0.0524 | 0.506 | -0.159 | 0.138 | -0.608 | -0.482
21 | C=CCC(OC(C)=O)[C@@H]1[C@@H](N(Cc2ccc(-c3cccc(C(F)(F)F)c3)o2)C(=O)Cc2ccc(OC)cc2)c2cc(OCCCO)ccc2N1C(=O)Cc1ccc(OC)cc1 (stereo not given in full) | 0.478 | -0.784 (inactive) | -0.193 | -0.193 | 0.158 | 0.043 | -0.39 | -0.399 | 0.292 | -0.947
22 | COCCOC(=O)N1C(=O)[C@@]2(c3cc(C#Cc4ccc(OC)cc4)ccc31)[C@H](c1ccc(O)cc1)N1[C@H](c3ccccc3)[C@H](c3ccccc3)OC(=O)[C@H]1[C@@H]2C(=O)N1CCN(c2ncccn2)CC1 | 0.303 | -0.321 (inactive) | 0.0486 | -0.0956 | 0.395 | 1.48 | 0.406 | 1.2 | -0.126 | 0.657
23 | O=C1OCCC=C[C@H]2OC34C=CCN(CCN5CCOCC5)C(=O)[C@H]3N(CCO)C(=O)[C@@H]4C12 (stereo not given in full) | -0.188 | -0.7 (inactive) | 0.16 | -0.202 | 0.72 | -0.219 | -0.193 | -1.08 | 0.112 | -0.916
24 | COc1ccc([Si](C)(C)[C@@H]2[C@@H](CCn3cc([C@H](O)c4ccccc4)nn3)O[C@]3(C(=O)N(C)c4ccccc43)[C@H]2C)cc1 | 0.718 | 0.19 (inactive) | -0.175 | -0.19 | 0.494 | 0.613 | 0.0014 | 0.302 | -0.13 | 0.44
25 | CC(C)OC(=O)C1=CCC(c2cccc(Cl)c2)O1 (stereo not given) | 0.569 | 0.403 (inactive) | -0.36 | -0.169 | 0.848 | 2.72 | -0.157 | 0.649 | -1.72 | 0.417
26 | CN1C(=O)C2C(C1=O)C1C=C(c3ccc(CO)cc3)C2C(C2CC2)N1Cc1sc2ccccc2c1Cl (stereo not given) | 0.947 | -0.0285 (inactive) | 0.248 | 0.114 | 0.661 | 2.59 | 0.74 | 1.3 | -0.124 | 1.21
27 | CC(C)C(=C=CC[C@H](O)c1ccccc1OCCO)CCO | -0.415 | -0.172 (inactive) | -0.0947 | -0.045 | 0.707 | 0.989 | 0.342 | 0.829 | -0.332 | -0.284
28 | COC(=O)[C@@]1(Cc2ccc(F)cc2)[C@H]2c3cc(C(=O)N4CCCC4)n(CCc4ccc(OC)c(Br)c4)c3C[C@H]2CN1C(=O)c1ccccc1 | 0.843 | -0.61 (inactive) | 0.591 | 0.323 | 0.599 | 3.26 | 0.987 | 1.33 | -1.39 | 1.15
29 | COC(=O)c1c(CC[C@@H](CO)NC(=O)Nc2ncn[nH]2)oc(C(=O)Cc2ccccc2)c1C(=O)OC | -0.145 | 1 (inactive) | 0.158 | -0.12 | 0.768 | 3.22 | 0.705 | 0.885 | 1.08 | 1.16
30 | [N-]=[N+]=NCc1ccccc1C[C@]1(C(=O)NCCN2CCOCC2)N=C(c2ccc(OCCCO)cc2)O[C@H]1c1ccccc1CN=[N+]=[N-] | 0.825 | -0.0191 (inactive) | 0.399 | -0.0474 | 0.337 | -0.827 | 0.736 | 1.13 | -0.0255 | 1.05
31 | CCCC[C@@H]1C[C@H]1[C@@H](NC(=O)c1ccco1)c1ccccc1 | 0.277 | -0.264 (inactive) | -0.25 | -0.193 | -0.504 | -0.185 | -0.697 | -0.555 | -1.41 | -0.945
32 | C=CCN1C(=O)[C@]2(COC(c3ccc(OCCCO)cc3)=N2)Cc2ccccc21 | 0.284 | -0.586 (inactive) | -0.0362 | -0.0583 | 0.627 | 2.78 | 1.11 | 0.487 | 0.0453 | 0.953
33 | C=C[C@H](C)[C@H](OC(=O)Nc1ccc(OC)cc1)c1ccc(O)c2ccccc12 | 0.171 | 0.741 (inactive) | -0.185 | -0.193 | 0.696 | 0.702 | 0.513 | -0.07 | 0.396 | -0.503
34 | CC(c1ccccc1)C(O)C1C=CC2C(=O)N(Cc3ccccc3)C(=O)C2N1n1cnnc1 (stereo not given) | 0.405 | 0.171 (inactive) | 0.178 | -0.046 | 0.415 | 1.06 | -0.0771 | 0.669 | -0.226 | 0.851
